PubChem BioAssay
Calls of active or inactive are those of the source.

Assays:
Albumin (Bos taurus) = Albumin (Bos taurus) (UniProt P02769); experiment: compounds binding labelled BSA control protein – biochemical, small-molecule microarray, Alexa647 label, 635/667 nm fluorescence, artefact control for SMM control protein annotation, profiling panel (AID 1118); conditions: BSA-A647 binding, fluorescence 635 nm, higher = more signal;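 note: score merges 667 nm emission intensity and signal-to-noise per printed compound spot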
[1] = probe aXIP binding to arrayed compounds – biochemical, NeuroSMM set, 635/667 nm fluorescence, primary screen (AID 1119); conditions: small-molecule microarray, higher = more signal, called active from +8 up or from −8 down;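 note: probe is the protein aXip251-270 applied at 1 µg/mL to compound-printed slides; binding of probe to printed compounds measured as 667 nm fluorescence plus signal to noise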
[2] = probe aNOTCH3 binding on compound microarray – biochemical, small-molecule microarray, 635/667 nm fluorescence, primary screen (AID 1120); conditions: higher = more signal;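 note: probe is a biotin-tagged antibody raised against NOTCH3 rather than NOTCH3 protein; score merges spot fluorescence near 667 nm with spot signal to noise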
[3] = probe aNOTCH2 binding on compound microarray – biochemical, small-molecule microarray, 635/667 nm fluorescence, primary screen (AID 1121); conditions: higher = more signal;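 note: score merges feature fluorescence read at 667 nm with its signal to noise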
[4] = molecular target: Carbonic anhydrase 2 (Homo sapiens) (UniProt P00918); experiment: compounds binding carbonic anhydrase 2 – biochemical, small-molecule microarray, Alexa647-labelled CAII, profiling panel (AID 1122); conditions: CAII-A647 binding fluorescence, higher = more signal
[5] = COS7 lysate on small-molecule microarray, probe aHis, 635 nm (AID 1123); conditions: COS7 cell lysate, fluorescence, higher = more signal;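 note: z-score combines 667nm fluorescence intensity with signal-to-noise per printed compound spot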
[6] = probe aLAP1 signal on lysate-treated microarray – cell lysate, small-molecule microarray, COS7 lysate, primary screen (AID 1124); conditions: probe aLAP1, fluorescence, higher = more signal;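 note: lysate comes from COS7 cells expressing LAP1 and is applied at 0.3 µg/mL; score merges spot fluorescence near 667 nm with signal-to-noise over triplicate slides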
Sam68 (KHDRBS1) = experiment: compounds binding KHDRBS1 protein – biochemical, small-molecule microarray, 635 nm fluorescence, primary screen (AID 1125); conditions: higher = more signal;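 note: score merges 667 nm channel intensity with signal to noise over triplicate slides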
[7] = system: Chordin-like protein 2 (CHRDL2); experiment: compounds binding chordin-like 2 – biochemical, small-molecule microarray, 635 nm fluorescence, primary screen (AID 1126); conditions: fluorescence 635 nm, higher = more signal;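 note: printed compound slides probed with Chrdl2 protein at 4 µg/mL for 1 h at 4 C; score merges 667 nm emission intensity with signal to noise over three replicate slides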
[8] = molecular target: Concanavalin-A (Canavalia ensiformis) (UniProt P02866); experiment: compounds binding concanavalin A lectin – biochemical, small-molecule microarray, Alexa647 label, 635 nm, artefact control for SMM control protein annotation, primary screen (AID 1127); conditions: ConA-A647 binding fluorescence, higher = more signal;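 note: z combines 667 nm emission intensity with signal-to-noise across three replicate slides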
Chain of Concanavalin-A (Canavalia ensiformis) (P02866 whole entry, looked up): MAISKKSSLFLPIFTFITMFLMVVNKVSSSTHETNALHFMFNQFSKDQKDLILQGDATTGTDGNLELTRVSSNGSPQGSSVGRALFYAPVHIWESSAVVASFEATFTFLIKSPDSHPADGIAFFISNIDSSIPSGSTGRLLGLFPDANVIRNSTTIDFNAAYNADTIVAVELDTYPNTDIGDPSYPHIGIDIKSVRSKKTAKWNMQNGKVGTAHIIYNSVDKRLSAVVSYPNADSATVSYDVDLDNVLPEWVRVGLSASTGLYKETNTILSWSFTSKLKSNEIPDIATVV

Chain of Albumin (Bos taurus) (P02769 whole entry, looked up): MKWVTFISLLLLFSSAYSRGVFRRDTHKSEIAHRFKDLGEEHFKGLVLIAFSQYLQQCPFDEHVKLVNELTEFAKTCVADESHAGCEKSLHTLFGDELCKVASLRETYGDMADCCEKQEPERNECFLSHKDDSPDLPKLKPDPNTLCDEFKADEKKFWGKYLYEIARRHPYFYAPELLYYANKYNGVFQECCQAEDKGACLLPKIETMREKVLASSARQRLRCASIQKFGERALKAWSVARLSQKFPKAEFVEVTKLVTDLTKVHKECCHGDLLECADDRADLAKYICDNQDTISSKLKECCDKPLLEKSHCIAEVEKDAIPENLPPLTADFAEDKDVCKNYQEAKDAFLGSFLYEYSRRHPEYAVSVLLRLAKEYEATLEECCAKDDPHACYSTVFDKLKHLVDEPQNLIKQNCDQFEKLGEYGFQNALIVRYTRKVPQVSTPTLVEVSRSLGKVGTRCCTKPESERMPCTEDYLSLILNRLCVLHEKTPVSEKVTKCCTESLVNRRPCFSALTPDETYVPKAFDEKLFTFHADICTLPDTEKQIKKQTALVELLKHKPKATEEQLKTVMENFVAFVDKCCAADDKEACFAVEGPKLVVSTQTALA

SMILES	composite z-score (Albumin (Bos taurus))	composite Z-score [1]	composite z-score [2]	composite z-score [3]	composite z-score [4]	composite z-score [5]	composite z-score [6]	composite z-score (Sam68 (KHDRBS1))	composite z-score [7]	composite z-score [8]
C=CCOc1ccc([C@@H]2CC=C(C(=O)OCC)[C@H](c3cccc(Br)c3)N2S(=O)(=O)c2ccc(C)cc2)cc1	0.64	0.0809 (inactive)	0.032	-0.0784	-0.125	0.491	0.11	0.099	0.314	0.709
C=CC[C@@]1(C(=O)NCCN2CCOCC2)N=C(c2ccc(OCCCO)cc2)O[C@@H]1c1ccccc1	0.262	-0.288 (inactive)	0.291	-0.0907	0.673	2.52	0.871	1.12	1.4	0.608
COCCOC(=O)N1C(=O)[C@@]2(c3ccccc31)[C@H](c1ccc(OCCO)cc1)N1[C@H](c3ccccc3)[C@H](c3ccccc3)OC(=O)[C@H]1[C@@H]2C(=O)NC[C@H](O)c1ccccc1	0.128	0.774 (inactive)	0.327	-0.084	0.505	1.91	0.123	1.29	0.508	1.02
CCCNC(=O)[C@@H]1c2ccccc2C(=O)N(CC23CC4CC(CC(C4)C2)C3)[C@H]1c1ccc(CO)cc1	0.472	0.39 (inactive)	0.0702	0.0521	0.395	1.98	0.12	1.29	0.781	1.09
C=C(COC)C(=O)CC[C@H](OC(=O)c1ccccc1-c1ccccc1C(=O)O)c1ccc(CO)o1	-0.701	0.403 (inactive)	-0.203	-0.14	0.365	-0.264	0.134	0.807	0.55	0.332
CC(C)(C)N1CC=CC23O[C@@H]4C=CCCOC(=O)C4[C@H]2C(=O)N(CCCO)[C@@H]3C1=O (stereo not given in full)	-2.01	0.494 (inactive)	-0.222	-0.177	0.405	-0.552	-0.0817	-1.76	-0.487	-3.17
C[N+](C)(C)CCCCCCNC(=O)[C@@H]1C[C@@H]2C(=O)NCC(=O)N2[C@@H]1c1cccc(OCCO)c1	-0.205	0.605 (inactive)	-0.0338	-0.14	0.656	1.1	-0.426	0.73	1.31	1.15
N#Cc1ccc(NN2C(C(O)c3ccccc3)C=CC3C(=O)N(c4ccccc4)C(=O)C32)cc1 (stereo not given)	0.801	0.151 (inactive)	0.222	0.0288	0.809	1.97	0.191	0.0437	-0.605	-0.0029
COC(=O)[C@@]1(Cc2ccc(F)cc2)[C@H]2c3cc(C(=O)N(C)C)n(CCSCCO)c3C[C@H]2CN1C(=O)c1ccccc1	1.04	0.116 (inactive)	0.0179	-0.0568	0.726	2.15	0.96	0.584	0.191	-0.103
CC(=O)NCCCC[C@@H]1NC(=O)[C@H]2C[C@@H](C(=O)NCCCCCN)[C@@H](c3cccc(OCCO)c3)N2C1=O	0.796	-0.306 (inactive)	0.0493	-0.0878	0.715	0.898	0.2	0.993	0.218	1.2
Cc1cc(C)c(C(O)C2C=CC3C(=O)N(c4ccccc4)C(=O)C3N2Nc2ccc([N+](=O)[O-])cc2)c(C)c1 (stereo not given)	1.06	-0.909 (inactive)	0.418	0.149	0.643	2.79	0.893	1.3	-0.224	1.19
COc1ccc(C(=O)Nc2ccc(CN3C(=O)[C@@]4(O[C@@H](CC(=O)N5Cc6ccccc6C[C@H]5CO)[C@H]([Si](C)(C)c5ccc(OC)cc5)[C@H]4C)c4ccccc43)cc2)cc1	0.604	-0.086 (inactive)	-0.137	-0.153	0.55	2.26	0.226	1.27	1.18	0.965
C=C[C@H](C)[C@H](OC(=O)Nc1ccc(SC)cc1)c1ccc(O)c2ccccc12	0.801	-0.53 (inactive)	-0.311	-0.192	0.736	0.518	-0.0167	-0.581	-0.0707	-0.252
Cc1ccc(F)cc1S(=O)(=O)N[C@@H]1CCN(C(=O)c2ccc(OC(C)C)cc2)C1	0.0765	-0.107 (inactive)	0.116	-0.184	-0.0494	0.644	0.194	1.13	0.686	0.0897
CC1(C)[C@@H]2CC(C(O)C3C=CC4C(=O)N(c5ccccc5)C(=O)C4N3Nc3ccccc3F)=C[C@@H]1C2 (stereo not given in full)	0.844	0.0252 (inactive)	0.272	-0.229	0.571	2.66	0.405	1.29	0.0364	1.09
Cc1ccc(S[C@]2(C(=O)O)CC(=O)N(C3CCCCC3)[C@@H]2c2ccc(CO)cc2)cc1	0.242	0.842 (inactive)	-0.398	0.0394	0.714	1.29	0.975	1.31	-0.134	1.16
COCC1=C([C@H](O)CCc2ccccc2)[C@H](CO)[C@@H]2C(=O)N(C)C(=O)[C@@H]2C1	0.218	-0.222 (inactive)	0.0893	-0.0502	0.426	-0.0175	0.0165	0.322	0.758	-0.0605
CC(C)C[C@@H]1NC(=O)[C@@H]2C[C@H](C(=O)NCCCC[N+](C)(C)C)[C@H](c3cccc(OCCO)c3)N2C1=O	-1.59	0.0578 (inactive)	0.116	-0.0999	0.479	0.432	0.255	0.82	1.44	0.496
NC(=O)NCC#Cc1ccc2c(c1)[C@]1(C(=O)N2)[C@H](c2ccc(O)cc2)N2[C@H](c3ccccc3)[C@H](c3ccccc3)OC(=O)[C@H]2[C@@H]1C(=O)NC[C@H](O)c1ccccc1	0.233	-0.539 (inactive)	-0.464	-0.122	-0.051	0.327	0.469	-1.03	-1.12	-1.34
CC(C)N1CC=CC23O[C@@H]4C=CCOC(=O)[C@@H]4[C@H]2C(=O)N(CCCCCCO)[C@@H]3C1=O (stereo not given in full)	0.771	0.714 (inactive)	-0.0697	-0.0451	0.923	-0.0499	1.15	-0.351	-1.17	-0.82
CC(C)CNC(=O)[C@@]1(C)c2ccccc2C(=O)N(Cc2ccccc2)[C@H]1c1ccc(CO)cc1	-0.928	3.02 (inactive)	-0.352	-0.133	0.788	1.19	1.16	-0.992	-2.5	-1.44
Cc1ccccc1C(O)C1C=CC2C(=O)N(Cc3ccccc3)C(=O)C2N1n1cnnc1 (stereo not given)	0.756	0.358 (inactive)	0.159	-0.137	0.71	0.774	-0.0065	1.01	-0.317	0.71
O=C1C[C@@](C(=O)NCc2ccccc2)(c2ccc([N+](=O)[O-])cc2)[C@@H](c2ccc(CO)cc2I)N1C1CCCCC1	-0.13	-0.0966 (inactive)	0.446	0.202	0.448	1.15	-0.0355	1.23	0.633	0.957
COCC(=C=CC[C@@H](O)c1ccccc1OCCO)C[C@@H](O)COCc1ccccc1	0.521	0.418 (inactive)	0.779	0.365	0.73	2.22	1.04	1.04	-0.463	0.244
C[N+](C)(C)CCCC[C@@H]1NC(=O)[C@@H]2C[C@H](C(=O)NCCCCCNC(=O)CS)[C@H](c3cccc(OCCO)c3)N2C1=O	0.666	0.0831 (inactive)	0.0287	-0.0662	0.399	0.46	-0.343	0.765	0.361	0.88
O=C(C=C(CC(O)c1cccc(Cl)c1)OCCF)OCCF (stereo not given)	0.912	-0.361 (inactive)	-0.0903	-0.0746	0.0119	0.143	0.624	-2.33	-0.594	-0.444
O=C1C2C=CC(C(O)c3cccc4ccccc34)N(Nc3ccccc3)C2C(=O)N1c1ccccc1 (stereo not given)	0.571	0.739 (inactive)	0.277	0.0312	0.655	2.28	1.47	0.983	0.724	0.89
